Among the test systems are NCI-H23 lung; NCI-H226 lung; NCI-H322M lung; HOP-62 NSCLC; NCI-H460 lung; NCI-H522 lung; A549/ATCC NSCLC; 786-0 renal; COLO 205 colon.
What all share (assay): NCI-60 one-dose screen, 48 h (100 = growth as untreated, 0 = no growth, -100 = all killed)
Conditions in all cases: 10 µM unless noted

The source of these data is PubChem BioAssay (NCI).

About 83,000 compounds went through this panel and 20% of them were active in at least one assay; those are over-represented in the sample as a whole.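 How to read the values: 0–100, growth inhibition (40 = 60% inhibited); 0, no net growth; -100 to 0, cell death (-40 = 40% of starting cells died; -100 = all dead).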 Values without a mark were called inactive. Active and inactive are the calls of the source. How the source made its calls: active means growth percent below 10; inactive means the rest.

For the molecule `O=C(Nc1nc2ccc([N+](=O)[O-])cc2s1)Nc1ccccc1Br`, the growth in the assay with NCI-H23 lung is 9.86% (active); in the assay with NCI-H226 lung, 38.4%; in the assay on NCI-H322M lung it was 27.6%; in the assay with HOP-62 NSCLC it was 91.2%; in the assay with NCI-H460 lung, 27.4%; with NCI-H522 lung, 26.5%. Moreover, the growth with A549/ATCC NSCLC was 49.4%; with 786-0 renal it was 70%; with COLO 205 colon, 55.3%.

Turning to `CC[C@H](CO)Nc1ccc2ncc(C#Cc3cncc(C(=O)Nc4ccc(CN5CCN(C)CC5)c(C(F)(F)F)c4)c3)n2n1`, the growth in the assay on NCI-H23 lung was -80.8% (active); in the assay with NCI-H226 lung, -25.7% (active); in the assay on NCI-H322M lung, -16.6% (active); with HOP-62 NSCLC it was -45% (active); in the assay with NCI-H460 lung, -93% (active); with NCI-H522 lung it was -75.8% (active). The growth with A549/ATCC NSCLC was -0.341% (active); in the assay with 786-0 renal it was -97.2% (active); in the assay on COLO 205 colon, -92.5% (active).

Take `COc1cc(OC)c(S(N)(=O)=O)cc1C(C)=O`: the growth was 106% in the assay on NCI-H23 lung; 103% in the assay with NCI-H226 lung; 109% in the assay with NCI-H322M lung; 113% in the assay on HOP-62 NSCLC; 107% in the assay on NCI-H460 lung; 103% in the assay with NCI-H522 lung. Besides, the growth with A549/ATCC NSCLC is 104%; in the assay with 786-0 renal, 101%; in the assay on COLO 205 colon, 119%.

On to `NC(N)=Nc1ccc(Oc2cccc(Nc3ccc(Br)c(C(F)(F)F)c3)c2)cc1`, for which the growth with NCI-H23 lung was 13.8%; in the assay on NCI-H226 lung, 39.2%; in the assay with NCI-H322M lung it was 44.8%; with HOP-62 NSCLC, -37.1% (active); in the assay with NCI-H460 lung, -66.9% (active); in the assay with NCI-H522 lung it was 15%. Besides, the growth in the assay with A549/ATCC NSCLC is 33.7%; in the assay with 786-0 renal, 32.7%; in the assay on COLO 205 colon it was -31.2% (active).

For the molecule `Cn1cc(-c2nc(N)nnc2-c2c[nH]c3ccccc23)c2cc(Br)ccc21`, the growth with NCI-H23 lung was 17%; in the assay on NCI-H226 lung, 60.3%; with NCI-H322M lung, 41.9%; in the assay on HOP-62 NSCLC it was 45.9%; in the assay with NCI-H460 lung, 12.6%; with NCI-H522 lung, -2.27% (active). For the same molecule, the figures for the growth in the assay on A549/ATCC NSCLC, in the assay on 786-0 renal and in the assay on COLO 205 colon were 50.8%, 43.5% and 9.53% (active), respectively.

As to `NC(=O)c1c(NC(=O)c2ccc(F)cc2F)sc2c1CCC(=O)C2`, the growth in the assay on NCI-H23 lung is 18.5%; with NCI-H226 lung, 88%; in the assay on NCI-H322M lung, 99.8%; in the assay with HOP-62 NSCLC, 104%; with NCI-H460 lung, 109%; with NCI-H522 lung, 10.2%. Moreover, the growth is 106% with A549/ATCC NSCLC, 83.4% in the assay on 786-0 renal and 98.7% in the assay with COLO 205 colon.

As for `NS(=O)(=O)c1ccc(-n2cc(-c3cccc(NC(=O)c4ccc(N5CCOCC5)c(C(F)(F)F)c4)c3)nn2)cc1`, the growth with NCI-H23 lung was 26.3%; in the assay on NCI-H226 lung, 15.5%; in the assay with NCI-H322M lung it was 26%; in the assay on HOP-62 NSCLC, 11.8%; with NCI-H460 lung it was 50.7%; in the assay on NCI-H522 lung, 39.9%. Moreover, the growth in the assay on A549/ATCC NSCLC is 53.5%; in the assay with 786-0 renal, 33.6%; in the assay with COLO 205 colon, 50.7%.

For `COc1cc2oc(-c3cccc(N)c3)cc(=O)c2c(OC)c1OC`, the growth with NCI-H23 lung is 110%; in the assay on NCI-H226 lung it was 99.9%; in the assay on NCI-H322M lung, 102%; with HOP-62 NSCLC, 115%; in the assay on NCI-H460 lung it was 106%; with NCI-H522 lung, 97.4%. In addition, the growth is 101% with A549/ATCC NSCLC, 94.1% with 786-0 renal and 126% with COLO 205 colon.

For `O=S(=O)(Nc1ccc(I)cc1Cl)c1ccc(-c2cnc(C3CC3)o2)cc1`, the growth in the assay on NCI-H23 lung was 45.4%; in the assay on NCI-H226 lung, 62.5%; with NCI-H322M lung, 64.8%; in the assay with HOP-62 NSCLC it was 52.7%; with NCI-H460 lung, 28.8%; in the assay with NCI-H522 lung, 34%. The growth was 54.6% in the assay on A549/ATCC NSCLC, 40.4% in the assay on 786-0 renal and 50.2% in the assay on COLO 205 colon.

With `Cc1ccc(NC(=O)N[C@@H](Cc2cc(F)cc(F)c2)C(=O)NC2C(=O)N3C[C@H](O)C[C@H]3C(=O)N3CCCC[C@H]3C(=O)N[C@@H](CO)C(=O)N3C[C@H](C)C[C@H]3C(=O)O[C@H]2C)c(F)c1` (some centres not stated), the growth in the assay with NCI-H23 lung was 28.2%; with NCI-H226 lung it was 8.45% (active); in the assay on NCI-H322M lung it was 70.7%; with HOP-62 NSCLC, 48.3%; in the assay on NCI-H460 lung, 37.3%; in the assay with NCI-H522 lung, 26.9%. Moreover, the growth is 73.4% with A549/ATCC NSCLC, 93.6% with 786-0 renal and -11.9% (active) in the assay with COLO 205 colon.

On to `O=C(Nc1ccc(F)c(F)c1)c1cc(-c2ccc(F)cc2F)ccc1O`, for which the growth with NCI-H23 lung was -9.76% (active); in the assay with NCI-H226 lung it was 3.67% (active); with NCI-H322M lung it was 3.88% (active); with HOP-62 NSCLC it was 19%; in the assay with NCI-H460 lung, 2.98% (active); in the assay with NCI-H522 lung, -1.71% (active). The results for the growth in the assay with A549/ATCC NSCLC, with 786-0 renal and with COLO 205 colon were 8.98% (active), 9.53% (active) and 82.1%, respectively.

On to `CCc1cccc2c3c(sc12)C(c1ccc(Cl)cc1)C(C#N)=C(/N=C/c1ccc(Cl)cc1)O3` (configuration not stated), for which the growth was 17.1% with NCI-H23 lung; 53.3% in the assay on NCI-H226 lung; 37.3% in the assay with NCI-H322M lung; 37% in the assay on HOP-62 NSCLC; 7.17% (active) in the assay with NCI-H460 lung; 10.8% with NCI-H522 lung. Moreover, the growth with A549/ATCC NSCLC is 33.8%; with 786-0 renal, 39.5%; in the assay on COLO 205 colon, 16.7%.

With `Clc1ccc(N/N=c2/oc3ccccc3cc2-c2cc3ccccc3[nH]2)cc1`, the growth with NCI-H23 lung is 64.4%; in the assay with NCI-H226 lung it was 77.7%; with NCI-H322M lung, 78.6%; with HOP-62 NSCLC it was 75.9%; in the assay with NCI-H460 lung, 85.2%; in the assay with NCI-H522 lung, 77.1%. Besides, the growth was 76.2% with A549/ATCC NSCLC, 87.7% with 786-0 renal and 95.8% in the assay on COLO 205 colon.

As for `COc1cccc2cc(-c3cc4ccccc4[nH]3)/c(=N\NC(=O)c3ccc(Cl)cc3)oc12`, the growth in the assay with NCI-H23 lung was 44.6%; in the assay with NCI-H226 lung, 44%; with NCI-H322M lung, 41.5%; in the assay on HOP-62 NSCLC, 31.3%; in the assay on NCI-H460 lung, 18.4%; with NCI-H522 lung, 18.7%. The growth with A549/ATCC NSCLC is 39.8%; in the assay with 786-0 renal it was 48.5%; with COLO 205 colon, 62.1%.

Regarding `O=C(Nc1nc2ccc([N+](=O)[O-])cc2s1)Nc1ccccc1Cl`, the growth in the assay on NCI-H23 lung is 9.48% (active); with NCI-H226 lung it was 30.7%; in the assay on NCI-H322M lung, 52.2%; in the assay on HOP-62 NSCLC, 28.2%; in the assay on NCI-H460 lung it was 20.1%; with NCI-H522 lung it was 0.0093% (active). Moreover, the growth in the assay on A549/ATCC NSCLC was 30.2%; in the assay on 786-0 renal, 48.5%; with COLO 205 colon, 39.8%.

Consider `CC1=N[C@@H]2CN(C(=O)OC(C)(C)C)C[C@@H]2n2c1cc1ccccc1c2=O`, for which the growth in the assay with NCI-H23 lung was 93.7%; in the assay on NCI-H226 lung it was 99.5%; with NCI-H322M lung, 98.6%; in the assay with HOP-62 NSCLC, 97.9%; with NCI-H460 lung it was 109%; with NCI-H522 lung, 98.6%. Moreover, the growth with A549/ATCC NSCLC is 103%; in the assay with 786-0 renal, 102%; in the assay on COLO 205 colon, 107%.

For `O=C(CCn1cc[n+](CC(=O)c2ccc(-c3ccccc3)cc2)c1)Nc1cccc2cccnc12`, the growth with NCI-H23 lung was 81.1%; in the assay on NCI-H226 lung, 83.3%; in the assay with NCI-H322M lung, 92.2%; in the assay with HOP-62 NSCLC it was 102%; in the assay with NCI-H460 lung, 91.9%; in the assay with NCI-H522 lung, 48%. Moreover, the growth is 94.4% in the assay with A549/ATCC NSCLC, 97.7% with 786-0 renal and 72.8% in the assay with COLO 205 colon.

For `COc1ccccc1NC1=C(Cl)C(=O)c2nc(C)ccc2C1=O`, the growth is -8.37% (active) in the assay on NCI-H23 lung; 29.6% in the assay with NCI-H226 lung; 71.1% with NCI-H322M lung; 74.1% in the assay with HOP-62 NSCLC; 70.8% with NCI-H460 lung; -48.5% (active) in the assay with NCI-H522 lung. Also, the growth was 101% in the assay with A549/ATCC NSCLC, 9.17% (active) in the assay on 786-0 renal and 111% in the assay on COLO 205 colon.
